The values that follow come from PubChem BioAssay (NCATS).

“And” between values parts separate entries of the source, which are not always exact repeats. Identical values can stand only once. Records with an inconclusive call do not appear. Unmarked numbers belong to inactive results. The source made the active and inactive calls. Calls follow the shape of the dose curve; as a rule, active = well fitted curve in the direction sought with a large enough effect; inconclusive = small, poorly fitted or top-dose-only effect, or another doubt; inactive = no such curve, though single readings can be large or run the other way. Non-standard residues stand in square brackets, D forms with d. Residues, ends and D or L forms follow the SMILES beside them. Orn = NCCC[C@H](N)C(=O)O
% is scaled to controls: 0 for no effect and ±100 for the full control effect; potency is read from the fitted curve at half-maximal effect.

A short description of this assay: qHTS Assay for Identifying Gametocytocidal Compounds (AID 743244).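 As to max response: actives lower the fluorescent signal which means gametocytes are killed.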 The note with it: P. falciparum 3D7 stage III-V gametocytes, alamarBlue, 72 h; max response: hits give low values. The method in brief:
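Stage III-V P. falciparum 3D7 gametocytes, 20,000 per well, were exposed to compounds for 72 h at 37C, 5% CO2. AlamarBlue was then added for 24 h and viability was read as fluorescence at Ex 525/Em 598 nm.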
(In general: Quantitative high-throughput screening tests each substance at several concentrations.)
Consider `C=C(NC(=O)C(=C)NC(=O)c1csc(C2=N[C@@H]3c4csc(n4)[C@H]4NC(=O)c5csc(n5)[C@H]([C@](C)(O)[C@@H](C)O)NC(=O)[C@H]5CSC(=N5)C(=CC)NC(=O)C([C@@H](C)O)NC(=O)c5csc(n5)[C@]3(CC2)NC(=O)[C@H](C)NC(=O)C(=C)NC(=O)[C@H](C)NC(=O)C([C@@H](C)CC)NC2C=Cc3c([C@H](C)O)cc(nc3C2O)C(=O)O[C@@H]4C)n1)C(N)=O` (stereo not given in full), for which the Potency was 11.2 µM (active).
As to `CC(C)(C)C1(O)CCN2CC3c4ccccc4CCc4cccc(c43)C2C1` (stereo not given), the max response is 10.9%.
As for `CCCCCCCCCCCC[n+]1ccc2ccccc2c1`, the Potency was 1.78 µM (active).
With `CNC(C)[C@@H]1CC[C@@H](N)[C@@H](O[C@H]2[C@H](O)[C@@H](O[C@H]3OC[C@](C)(O)[C@H](NC)[C@H]3O)[C@H](N)C[C@@H]2N)O1` (stereo not given in full), the max response is 5.9%.
Turning to `C[C@]12C=CC(=O)C=C1CC[C@@H]1[C@@H]2[C@@H](O)C[C@@]2(C)[C@H]1CC[C@]2(O)C(=O)COC(=O)CCC(=O)O`, the max response was -8.44%.
Take `O=C(O)c1cc(O)c2c(c1)[O][Bi][O]2`: the max response is 17.6%.
As for `CC[C@H]1OC(=O)C[C@@H](O)[C@H](C)[C@@H](O[C@@H]2O[C@H](C)[C@@H](O)[C@H](N(C)C)[C@H]2O)[C@@H](CCN2C[C@H](C)C[C@H](C)C2)C[C@@H](C)C(=O)/C=C/C(C)=C/[C@@H]1CO[C@@H]1O[C@H](C)[C@@H](O)[C@@H](OC)[C@H]1OC`, the max response was -0.81%.
On the same count and under the same terms, with `Nc1c(N=Nc2ccc(-c3ccc(N=Nc4cc(S(=O)(=O)O)c5ccccc5c4N)cc3)cc2)cc(S(=O)(=O)O)c2ccccc12` the figure was 13.5%; with `CC1(C)S[C@@H]2[C@H](NC(=O)C(C(=O)O)c3ccsc3)C(=O)N2[C@H]1C(=O)O` (stereo not given in full), 10.2%.
For the compound `COc1ccc(C[C@@H](C)NC[C@H](O)c2ccc(O)c(NC=O)c2)cc1`, the max response is 19.6%.
As for `O=C(O)C1CCCN1` (stereo not given), the max response is 5.42%.
On to `C[C@H](CCC(=O)O)[C@H]1CC[C@H]2[C@@H]3[C@H](O)C[C@@H]4C[C@H](O)CC[C@]4(C)[C@H]3CC[C@]12C`, for which the max response is 11%.
For the compound `CCOc1cc2ncc(C#N)c(Nc3ccc(OCc4ccccn4)c(Cl)c3)c2cc1NC(=O)/C=C/CN(C)C`, the Potency is 23.5 µM (active).
Consider `CC[C@@]1(O)C(=O)OCc2c1cc1n(c2=O)Cc2cc3c([N+](=O)[O-])cccc3nc2-1`, for which the max response is 2.02%.
On to `CCC1OC(=O)C[C@@H](O)[C@H](C)[C@@H](O[C@@H]2O[C@H](C)C[C@H](N(C)C)[C@H]2O)[C@@H](CC=O)C[C@@H](C)C(=O)/C=C/[C@]2(C)OC2C1C` (stereo not given in full), for which the Potency was 10 µM (active).
As for `CC(=O)O[C@]1(C(C)=O)CC[C@H]2[C@@H]3CCC4=CC(=O)CC[C@]4(C)[C@@]3(F)[C@@H](O)C[C@@]21C`, the max response is 11%.
On the same count and under the same terms, for `CCOc1ccc(N=Nc2ccc(N)cc2N)cc1` the value was 4.91%.
Take `CO[C@H]1C=CO[C@@]2(C)Oc3c(C)c(O)c4c(O)c(c5c(nc6cc(C)ccn65)c4c3C2=O)NC(=O)/C(C)=C\C=C[C@H](C)[C@H](O)[C@@H](C)[C@@H](O)[C@@H](C)[C@H](OC(C)=O)[C@@H]1C`: the Potency was 12.6 µM (active).
As for `CC(C(=O)O)c1ccc(N2Cc3ccccc3C2=O)cc1` (stereo not given), the max response was 8.38%.
On the same count and under the same terms, for `COc1cc([C@@H]2c3cc4c(cc3[C@@H](O[C@@H]3O[C@@H]5CO[C@@H](C)O[C@H]5[C@H](O)[C@H]3O)[C@H]3COC(=O)[C@H]23)OCO4)cc(OC)c1O` the value was -3.58%; for `CCC(=O)NS(=O)(=O)c1ccc(-c2c(-c3ccccc3)noc2C)cc1`, 39.9%.
Take `CC(C)C[C@@H]1NC(=O)[C@H](CCCN)NC(=O)[C@H](C(C)C)NC(=O)[C@@H]2CCCN2C(=O)[C@@H](Cc2ccccc2)NC(=O)[C@H](CC(C)C)NC(=O)[C@H](CCCN)NC(=O)[C@H](C(C)C)NC(=O)[C@@H]2CCCN2C(=O)[C@@H](Cc2ccccc2)NC1=O` (cyclo(V[Orn]L[dF]PV[Orn]L[dF]P)): the Potency is 2.24 µM (active).
Regarding `O=C(O)c1cc(=O)c2c3nc4ccccc4oc-3cc(=O)c2[nH]1`, the max response is -14.4%.
Same read-out and setting: for `C=CCSSSCC=C` the value was -8.99%.
For the compound `CCNC(=O)[C@@H]1CCCN1C(=O)[C@H](CCCN=C(N)N)NC(=O)[C@H](CC(C)C)NC(=O)[C@@H](Cc1c[nH]c2ccccc12)NC(=O)[C@H](Cc1ccc(O)cc1)NC(=O)[C@H](CO)NC(=O)[C@H](Cc1c[nH]c2ccccc12)NC(=O)[C@H](Cc1cnc[nH]1)NC(=O)[C@@H]1CCC(=O)N1`, the Potency was 6.31 µM (active).
With `CCC(=O)OCC(=O)[C@@]1(OC(=O)CC)[C@H](C)C[C@H]2[C@H]3[C@H]([C@@H](O)C[C@@]21C)[C@@]1(C)C=CC(=O)C=C1C[C@H]3Cl`, the max response is -4.51%.
On the same count and under the same terms, for `CC(NNC(=O)c1ccccc1)c1ccccc1` (stereo not given) the value was -2.82%; for `CC1=C(/C=C/C(C)=C/C=C/C(C)=C/C=C/C=C(C)/C=C/C=C(C)/C=C/C2=C(C)CCCC2(C)C)C(C)(C)CCC1`, -12%.
Consider `CO[C@H]1C=CO[C@@]2(C)Oc3c(C)c(O)c4c(O)c(c(/C=N/N5CCN(C6CCCC6)CC5)c(O)c4c3C2=O)NC(=O)/C(C)=C\C=C[C@H](C)[C@H](O)[C@@H](C)[C@@H](O)[C@@H](C)[C@H](OC(C)=O)[C@@H]1C`, for which the Potency is 10 µM (active).
For `CN1Cc2c(N)cccc2C(c2ccccc2)C1` (stereo not given), the max response was 14.6% and -4.23%.
On the same count and under the same terms, with `C#CCOc1ccc2c(C)cc(=O)oc2c1` the figure was 7.39%; with `C[C@@H]1[C@H](O)[C@@H](C)/C=C/C=C\C=C\C=C\C=C\C=C\C=C\[C@H](O[C@@H]2O[C@H](C)[C@@H](O)[C@H](N)[C@@H]2O)C[C@@H]2O[C@](O)(C[C@@H](O)C[C@@H](O)[C@H](O)CC[C@@H](O)C[C@@H](O)CC(=O)O[C@H]1C)C[C@H](O)[C@H]2C(=O)O` (stereo in doubt), 4.52%.
As to `C/C1=C2N=C(/C=C3N=C(/C(C)=C4\[N-][C@@](C)([C@@H]5N=C1[C@](C)(CCC(=O)NCC(C)OP(=O)(O)O[C@H]1[C@@H](O)[C@@H](n6cnc7cc(C)c(C)cc76)O[C@@H]1CO)[C@H]5CC(N)=O)[C@@](C)(CC(N)=O)[C@@H]4CCC(N)=O)[C@@](C)(CC(N)=O)[C@@H]\3CCC(N)=O)C(C)(C)[C@@H]/2CCC(N)=O.CC(=O)O.[Co]` (stereo not given in full), the Potency is 20 µM (active).
With `Nc1c(Br)cc(Br)cc1CNC1CCC(O)CC1` (stereo not given), the max response was 19%.
As for `OC[C@H]1O[C@@H](n2cnc3c2NC=NC[C@H]3O)C[C@@H]1O`, the max response was -6.17%.
